Source: PubChem BioAssay
Only some compounds are listed: those with a hit (about 21% of all), similar ones and a draw of the others.
TDP1 cell noCPT – qHTS for Inhibitors of human tyrosyl-DNA phosphodiesterase 1 (TDP1): qHTS in cells in absence of CPT; DT40 Tdp1-/- hTDP1 cells, no CPT, ATP luminescence, 48 h; Potency, µM (highest dose often 46.2 µM), inactives show top-dose activity change, negative = growth inhibition, most hits filed as inhibitors; 420,000 tested, 15% active; AID 686978, 2013; further: potency means the concentration at half of the fitted maximal effect; on the % scale 0 is the no-effect control and ±100 the full control effect; nearly all actives have a fitted effect of over 55% in size
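Growth kinetics read by CellTiter-Glo luminescence after ≥48 hr at 37 °C. Cells: DT40 Tdp1-/- stably carrying human TDP1, 400 per well, compound exposure in the absence of CPT (DMSO vehicle).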
DT40 TDP1 CPT – growth inhibition of DT40 Tdp1-/-;hTDP1 cells with camptothecin (screen for TDP1 inhibitors). chicken DT40 Tdp1-/-;hTDP1 cells + 20 nM CPT, ATP luminescence, 48 h. Potency, µM (doses to about 46.2 µM), for inactives: top-dose activity change, negative = growth inhibition, hits mostly inhibitors. 420,000 tested, 12% active; further: potency means the concentration at half of the fitted maximal effect; on the % scale 0 is the no-effect control and ±100 the full control effect; nearly all actives have a fitted effect of over 55% in size
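Chicken DT40 Tdp1-/- cells complemented with human TDP1, 400 cells/well, exposed to compounds plus 20 nM camptothecin for at least 48 h at 37 C; viability read as ATP content by CellTiter-Glo luminescence.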
DRD3 antagonist – D3 dopamine receptor (human) antagonism. AID 652054. 360,000 tested, 2.5% active. max response, negative = inhibition, %. D3R cells, DiscoveRx beta-arrestin luminescence, antagonist mode; hits give low values; in the data active means max response below about -50%; inconclusive means no clear call, values can overlap the other calls; further: on the % scale 0 is the no-effect control and ±100 the full control effect
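Cells plated overnight at 1500 cells/well, then exposed to library compounds with dopamine controls for 90 minutes at 37 degrees C. DiscoveRx reagent added for 30–60 minutes at room temperature; luminescence read, quantitative HTS format.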
IL-1B inflam inh – inhibitors of inflammasome signaling (IL-1 beta secretion); activity change, % at 57.5 µM; 360,000 tested, 4.7% active; THP-1 LPS/ATP IL-1B secretion, AlphaLISA, 16 h; hits give low values; AID 743279; in the data active means activity change below about -50%; inconclusive means mostly about -30% to -49%; further: on the % scale 0 is the no-effect control and ±100 the full control effect
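THP-1 cells pretreated 1 hr with compounds (up to 57.5 uM final), then stimulated with LPS (250 ng/mL final) plus ATP (1.25 mM final); secreted IL-1B measured by AlphaLISA after 16 hr, decreased signal indicating inhibition.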
DRD3 agonist – activates the human D3 dopamine receptor | P35462 | D3R DiscoveRx beta-arrestin cells, luminescence, 90 min | max activation, % | 410,000 tested, 0.58% active | AID 652048; in the data active means max activation above about 30%; further: 0% is about no effect
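Agonist-mode cell screen: cells plated at 1500/well and incubated overnight at 37 °C, then exposed to library compounds for 90 min at 37 °C. Detection reagent was added for 30–60 min at room temperature, and luminescence was read.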
ClpP mod – qHTS Assay for Activators of ClpP. ATP-dependent Clp protease proteolytic subunit (Bacillus subtilis (strain 168)), P80244. purified B. subtilis ClpP, FRET peptide cleavage, 20 min. Potency, µM (highest dose often 57.5 µM), for the others: at the highest dose activity change, negative = active. 340,000 tested, 1.9% active; active means well fitted falling curve with a large enough effect; inconclusive means small, poorly fitted or top-dose-only effect; inactive means no such curve, though single readings can be large or run the other way; further: potency means the concentration at half of the fitted maximal effect; the source files actives as falling curves though it sought activators and does not explain the sign; nearly all actives have a fitted effect of over 65% in size
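FRET quenching reversal measured ClpP activation: 10 microg/mL B. subtilis ClpP at pH 8 with the FRET-FV decapeptide, read at 430 nm after 320 nm excitation. The 20-min minus 0-min signal was scaled between DMSO/no-enzyme wells and ADEP (5.8 microM final).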
* = called active by the depositor; ? = inconclusive; · = no result shown; [ ] = remark or other dose. Unless noted, the call rests on the fitted dose curve; in most records, active means well fitted inhibition curve with a large enough effect; inconclusive means small, poorly fitted or top-dose-only effect; inactive means flat fitted curve, though single readings scatter.

SMILES	TDP1 cell noCPT	DT40 TDP1 CPT	DRD3 antagonist	IL-1B inflam inh	DRD3 agonist	ClpP mod
O=C(CC1SC(N2CCCC2)=NC1=O)Nc1ccc(C(=O)N2CCN(c3cccc(Cl)c3)CC2)cc1 (centres undefined)	?	14.6µM*	3.5	-50.4*	0.4	31.6µM*
COc1ccccc1CNc1cc(C)ccn1	-26.6%	?	-12.3	-24.2	-10.4	·
COc1ccc(C)c2sc(N(CCN(C)C)C(=O)c3cccc(N4C(=O)CCC4=O)c3)nc12	-20.4%	0.7%	-6.8	-6.4	-18.3	-2.9%
Cc1cccc(CNC(=O)c2cnn(-c3nccc(-c4cc5ccccc5o4)n3)c2C2CC2)n1	?	-1.0%[9.04 µM]	·	·	·	·
Cn1ccnc1Sc1ccc(C(N)=O)cc1[N+](=O)[O-]	4.8%	0.9%	-5.5	14.7	8.9	31.6µM*
COC(=O)c1ccc2c(=O)n(Cc3ccc(C(=O)NCCCN4CCC(C)CC4)cc3)c(=S)[nH]c2c1	16.4µM*	20.6µM*	0.0	-106.1*	-18.8	·
CC(C)CN1CC2(CCN(C(=O)c3cccc(F)c3)CC2)C1	1.5%	3.5%	·	·	·	·
CC(C)Sc1nc(NCc2ccco2)c2c3c(sc2n1)COC(C)(C)C3	14.6µM*	25.9µM*	-1.4	-17.3	-3.5	28.2µM*
CC(=O)Nc1ccc(-c2ccnc3c2CC(C(=O)Nc2cccc(Oc4ccccc4)c2)O3)cc1 (centres undefined)	20.6µM*	?	-15.4	?	-14.1	?
Cc1ccc(NS(=O)(=O)c2cc(-c3n[nH]c(=O)c4ccccc34)ccc2C)cc1	6.51µM*	7.31µM*	23.6	-3.3	2.1	-3.3%
S=c1[nH]nc([C@@H]2C[C@H]2c2ccccc2)n1-c1ccccc1Cl	-7.0%	-0.7%	-26.2	0.0	-0.8	-0.1%
O=c1c2sc3ccccc3c2n(Cc2cccc(C(F)(F)F)c2)c(=O)n1-c1ccccc1	13µM*	?	·	·	0.2	3.5%
NS(=O)(=O)c1cccc(NC(=O)CSc2ncc(C(F)(F)F)cc2Cl)c1	-28.8%	-40.1%	-19.7	-111.1*	-0.7	-2.8%
COc1ccc(C(C(=O)NC2CCCCC2)N(C(=O)Cc2c[nH]c3ccccc23)c2ccccc2C)cc1OC (centres undefined)	20.6µM*	?	-17.8	-60.5*	-1.3	-4.4%
O=C(CSc1n[nH]c(-c2ccncc2)n1)c1ccccc1	-18.5%	?	-12.5	2.2	-4.7	0.0%
Cc1nc2c(C#N)cnn2c2c1CCN2CC1CCCO1 (centres undefined)	10.4%	-28.7%	1.1	-6.9	43.1*	3.9%
C=CCC1(C(=O)NCCO)CCN(C(=O)OC(C)(C)C)CC1	-1.9%	-4.8%	-17.6	34.5	-4.7	-0.8%
Cc1cccc(-n2c(C)cc(C(=O)C(=O)Nc3nncs3)c2C)c1	-1.2%	-9.2%	·	·	-3.1	0.7%
COC(=O)C(C)Sc1ncnc2c1c(-c1ccccc1)cn2-c1ccc(F)cc1 (centres undefined)	16.4µM*	4.11µM*	·	·	20.5	1.2%
Cc1ccc(-c2nnc(NCc3nc4ccccc4[nH]3)c3ccccc23)cc1S(=O)(=O)N1CCCCC1	16.4µM*	20.6µM*	-8.8	-3.0	-4.9	-8.8%
Cc1ccc(C)c(NC(=O)C(c2ccccc2)N2Cc3ccccc3C2=O)c1 (centres undefined)	-25.8%	?	·	·	-14.3	-3.5%
COc1ccc(C(C(=O)NCc2ccccc2)n2c(=O)c(-c3cc4ccccc4[nH]3)nc3ccccc32)cc1 (centres undefined)	?	?	18.4	6.7	2.8	-10.8%
CCOC(=O)[C@]12CCCC=C1N(Cc1cccc3ccccc13)C(=O)[C@H](CC(=O)NCC1CCCCC1)C2	23.1µM*	?	7.7	0.0	2.4	2.5%
COc1ccc(CC(N)c2csc(NC(=O)NCCc3ccccc3)n2)cc1 (centres undefined)	?	?	-4.0	?	-11.2	0.4%
O=C(CCl)NC(Cc1c[nH]c2ccc(OCc3ccccc3)cc12)C(=O)O (centres undefined)	-7.7%	16.1%	4.2	-2.9	-1.9	-2.5%
SMILES	TDP1 cell noCPT	DT40 TDP1 CPT	DRD3 antagonist	IL-1B inflam inh	DRD3 agonist	ClpP mod
CC[n+]1c(C)sc2cc(OC)ccc21	2.91µM*	2.59µM*	?	-67.2*	-0.4	·
CC(C)OCCCn1c(=O)c2ccccc2n2c(-c3ccccc3F)nnc12	?	-25.8%	·	·	3.0	?
CNc1oc(-c2ccc(OCc3ccccc3)cc2)nc1C#N	-22.1%	-27.4%	13.1	?	18.1	35.5µM*
COc1cccc(CN2CCN(CC(=O)NCCc3ccccc3)CC2)c1	8.5%	-16.7%	-0.3	-3.1	0.2	-1.3%
COc1cc(Nc2nc(SCc3ccccc3F)nc3ccccc23)cc(OC)c1	18.4µM*	?	·	·	8.1	?
COc1cccc(/C=N/Nc2ncnc3c2ncn3Cc2ccccc2)c1O	4.61µM*	3.66µM*	5.7	-52.1*	26.5	-17.2%
Cc1ccc(-c2nnc(N3CCN(C(=O)COc4cccc(C)c4)CC3)c3ccccc23)cc1	?	?	-6.7	-86.5*	12.1	-1.4%
Cc1c(Cl)cccc1-n1nc(C)c2c(C)cc(=O)n(CC(=O)N3CCCc4ccccc43)c21	4.61µM*	14.6µM*	·	·	-9.1	-29.4%
CC(C)(C)c1cc(CNC2CS(=O)(=O)C[C@@H]2O)cc(C(C)(C)C)c1O (some centres undefined)	16.4µM*	14.6µM*	-9.5	-1.6	-0.7	-1.5%
C/C(=N\NC(=S)NC(C)C)c1ccc(-n2ccnc2)cc1	4.11µM*	3.26µM*	77.4	-17.1	1.8	2.6%
Nc1ccc2nc(-c3ccccc3)[nH]c2c1	?	?	10.6	-2.3	0.5	?
CCCCn1c(NC(=O)c2ccco2)c(S(=O)(=O)c2ccc(C)cc2)c2nc3ccccc3nc21	?	?	0.1	0.0	-2.3	·
N#Cc1c(-c2ccc(Cl)cc2)c2c([nH]c1=O)-c1ccccc1OC2	0.9%	0.1%	-19.6	19.6	10.5	-0.9%
Cc1ncc2c(c1CNC(=O)c1ccc3c(c1)OCO3)CCN(C(=O)/C=C/c1ccccc1Cl)C2	-8.2%	-2.3%[9.04 µM]	·	·	·	·
Clc1cccc(CN2CCCCCC2)c1	-12.6%	-6.0%	0.0	3.4	-3.4	0.3%
CCc1nc2ccc(C(=O)Nc3cccc(NS(C)(=O)=O)c3)cn2c1N(C)Cc1nccn1C	-22.2%	2.2%	11.5	2.6	4.2	-1.6%
C[C@]12c3[nH]c4cc(-c5ccco5)ccc4c3CCN1C(=O)[C@@H](CC(=O)NCc1cccc(C(F)(F)F)c1)C[C@@H]2C(=O)N1CCOCC1	?	?	2.8	-52.8*	-0.9	3.9%
CCOc1ccc(CNC(=O)c2sc3nc(C)cc(C)c3c2-n2cccc2)cc1	?	?	·	·	-5.9	-1.7%
